From ChEMBL document CHEMBL3433997, “St. Jude Leishmania screening dataset” (2016)

Biological target: Solute carrier family 2, facilitated glucose transporter member 1 (Homo sapiens) (UniProt P11166)
Test: ST_JUDE_LEISH: Cytotoxicity at 2uM final concentration against transgenic Leishmania Mexicana promastigotes LmGLUT1 that are glucose transport deficient and complemented with the human glucose transporter GLUT1. Activity is measured by DNA content using SYBR green in vitro
Format: functional

Sequence of Solute carrier family 2, facilitated glucose transporter member 1 (Homo sapiens) (P11166 whole entry): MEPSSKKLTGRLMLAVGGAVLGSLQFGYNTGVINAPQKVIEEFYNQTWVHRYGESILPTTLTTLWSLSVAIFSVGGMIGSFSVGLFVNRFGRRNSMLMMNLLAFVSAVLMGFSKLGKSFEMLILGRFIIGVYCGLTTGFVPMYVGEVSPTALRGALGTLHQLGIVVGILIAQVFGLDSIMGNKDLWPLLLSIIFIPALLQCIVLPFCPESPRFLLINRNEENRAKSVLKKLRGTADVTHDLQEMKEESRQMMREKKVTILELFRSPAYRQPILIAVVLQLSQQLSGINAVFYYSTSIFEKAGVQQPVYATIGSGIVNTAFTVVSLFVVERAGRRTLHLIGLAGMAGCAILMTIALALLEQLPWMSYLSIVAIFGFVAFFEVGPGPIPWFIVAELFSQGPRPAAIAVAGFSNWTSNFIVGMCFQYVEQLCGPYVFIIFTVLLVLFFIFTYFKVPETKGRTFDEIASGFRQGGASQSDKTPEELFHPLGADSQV

SMILES | inhibition [%]
CC(C)c1ccc(NC(=O)c2cccc(CN3CCCN(Cc4cccc(C#N)c4)CC3)c2)cc1 | 6.55
CCCCC(CC)CN1C(=O)C(c2ccccc2)(c2ccccc2)N=C1N (stereo not given) | -0.17
Cc1cc(=O)[nH]c(-n2nc(C)cc2NC(=O)C(c2ccccc2)c2ccccc2)n1 | 20.5
CCOc1ccc2nc(N(CCCn3ccnc3)C(=O)C=Cc3cccs3)sc2c1 | 3.54
O=C(NC1CCN(c2ccnc3cc(Cl)ccc23)C1)c1ccc(F)cc1F (stereo not given) | 1.51
COc1ccc(S(=O)(=O)N2CCC(NS(=O)(=O)c3ccc(F)cc3)CC2)cc1 | 3.51
Cc1cccc2nc(-c3cccc(-c4cccc(NC(=O)c5cnn6cccnc56)c4)c3)[nH]c12 | 5.09
CC(O)C1CCCCN1C(=O)c1ccc(-c2ccc(-c3nc4cc(F)ccc4[nH]3)cc2)cc1 (stereo not given) | 3.95
CC/N=C(/NCCCCCCN/C(=N/CC)NCc1ccccc1)NCc1ccccc1 | 0.49
N#Cc1ccc2c(c1)CCN(CCC1CCC(NC(=O)/C=C/c3ccc4ccccc4c3)CC1)CC2 (stereo not given) | -0.35
CCOc1ccc(-n2nc3c(Cl)nnc(-c4ccccc4)c3c2-c2ccccc2)cc1 | 4.48
CNC(=O)c1ccccc1Nc1nc(Nc2ccc(CCN3CCN(C)CC3)cc2)ncc1Cl | 74.6
O=C(Nc1cccc(-c2cccc(CN3CCCC3)c2)c1)c1cccc(Cl)c1 | 2.72
Cc1cccc2nc(-c3cccc(-c4cccc(CNCc5ccc(S(C)(=O)=O)cc5)c4)c3)[nH]c12 | 1.64
CCCNCc1ccc(-c2ccc(CN(CCOC)C(=O)c3ccccc3)cc2)nc1 | 1.21
N#Cc1cccc(-c2cccc(C(=O)NC3CCC(CCN4CCc5ccc(C#N)cc5CC4)CC3)c2)c1 (stereo not given) | 10.8
Clc1ccc2c(NCc3ccc4c(c3)OCO4)ccnc2c1 | 6
CCCCCCCCc1c(C)nc(C)c(C#N)c1O | 5.8
O=C(Nc1ccc(CN2CCN(S(=O)(=O)c3cccc(Cl)c3)CC2)cc1)c1cccs1 | 3.93
COc1ccc(OCCCCON2C(=N)N=C(N)NC2(C)C)cc1 | 3.18

SMILES | inhibition [%]
Cc1ccc(CCC(C)NCC(O)c2cccc(C(F)(F)F)c2)cc1 (stereo not given) | -0.37
CC(C)(C)c1ccc(N2C(N)=NC(N)=NC2(C)C)cc1Cl | 9.03
CCC(C)NC(=O)CN1CN(c2ccccc2)C2(CCN(C(=O)c3ccc(C(C)(C)C)cc3)CC2)C1=O (stereo not given) | 3.34
c1ccc2sc(Sc3ncnc4sccc34)nc2c1 | 2.07
Cc1cccc2nc(-c3ccc(-c4cccc(CN5CCN(CCN6CCOCC6)CC5)c4)s3)[nH]c12 | 0.45
O=C(Cn1c(CCc2cccc(F)c2F)nc(=O)c2ccccc21)N(CCN1CCCCC1)Cc1ccc(-c2ccc(C(F)(F)F)cc2)cc1 | 6.02
CN(C)Cc1cccc(-c2ccc(Nc3nccc(NCC(O)c4ccccc4)n3)cc2)c1 (stereo not given) | 2.6
O=C(NCC1CCC(C(=O)NCCc2ccc(Cl)c(Cl)c2)CC1)c1ccc(O)c(-c2ccc(Cl)c(Cl)c2)c1 (stereo not given) | -0.17
Cc1ccnc(Nc2nc(-c3ccccn3)cs2)c1 | 10.1
O=C(Nc1ccc(F)cc1F)NC1CCN(c2ccnc3cc(Cl)ccc23)C1 (stereo not given) | 6.88
O=[N+]([O-])c1cc(/C=N/Nc2nc3ccccc3[nH]2)ccc1O | 8.03
N#Cc1ccc(-c2ccc(C(=O)NCCCCN3CCC(c4ccc5c(c4OCc4ccccn4)CCCC5)CC3)cc2)cc1 | -0.71
CCOC(=O)c1cccc(NC(=O)Nc2cc(C)nc3ccccc23)c1 | 9.1
CC=CC(=O)N1CCN(c2nccc(-c3ccc(C(C)(C)C)cc3)n2)CC1 | 8.6
Cc1ccc(NS(=O)(=O)c2ccc(C(C)N3CCC(N4CCCCC4)CC3)cc2)cc1C (stereo not given) | -2.42
c1cc(CNC2CCCC2)cc(-c2ccc(CNc3ccc4ncccc4c3)cc2)c1 | -0.78
N#Cc1ccc(NC(=O)c2ccc(C(=O)NCCCCN3CCC(c4ccc5c(c4OCCOC4CCCCO4)CCCC5)CC3)cc2)cc1 (stereo not given) | 0.68
CNC(=O)Cc1ccc(C(=O)Nc2cccc(-c3ccc(-c4nc5cccc(C)c5[nH]4)s3)c2)cc1 | 3.65
CC(Cc1ccc(OCc2ccccc2)cc1)Nc1nc(O)c2ccccc2n1 (stereo not given) | 2.96
CCCN(CCC)C(=O)c1cc(C(=O)N[C@@H](Cc2ccccc2)[C@H](O)CNC(C)(C)c2cccc(OC)c2)cc(N2CCCCS2(=O)=O)c1 | 1.96

Biological target: Hexose transporter 1 (Plasmodium falciparum) (UniProt O97467)
Test: ST_JUDE_LEISH: Cytotoxicity at 2uM final concentration against transgenic Leishmania Mexicana promastigotes LmPfHT that are glucose transport deficient and complemented with the Plasmodium falciparum hexose transporter. Activity is measured by DNA content using SYBR green in vitro
Format: functional

SMILES | inhibition [%]
CC(C)c1ccc(NC(=O)c2cccc(CN3CCCN(Cc4cccc(C#N)c4)CC3)c2)cc1 | 6.93
CCCCC(CC)CN1C(=O)C(c2ccccc2)(c2ccccc2)N=C1N (stereo not given) | 0.02
Cc1cc(=O)[nH]c(-n2nc(C)cc2NC(=O)C(c2ccccc2)c2ccccc2)n1 | 29.6
CCOc1ccc2nc(N(CCCn3ccnc3)C(=O)C=Cc3cccs3)sc2c1 | 2.73
O=C(NC1CCN(c2ccnc3cc(Cl)ccc23)C1)c1ccc(F)cc1F (stereo not given) | 5.62
COc1ccc(S(=O)(=O)N2CCC(NS(=O)(=O)c3ccc(F)cc3)CC2)cc1 | 2.07
Cc1cccc2nc(-c3cccc(-c4cccc(NC(=O)c5cnn6cccnc56)c4)c3)[nH]c12 | 4.22
CC(O)C1CCCCN1C(=O)c1ccc(-c2ccc(-c3nc4cc(F)ccc4[nH]3)cc2)cc1 (stereo not given) | 3.23
CC/N=C(/NCCCCCCN/C(=N/CC)NCc1ccccc1)NCc1ccccc1 | -0.55
N#Cc1ccc2c(c1)CCN(CCC1CCC(NC(=O)/C=C/c3ccc4ccccc4c3)CC1)CC2 (stereo not given) | -1.71
CCOc1ccc(-n2nc3c(Cl)nnc(-c4ccccc4)c3c2-c2ccccc2)cc1 | 6.02
CNC(=O)c1ccccc1Nc1nc(Nc2ccc(CCN3CCN(C)CC3)cc2)ncc1Cl | 74.2
O=C(Nc1cccc(-c2cccc(CN3CCCC3)c2)c1)c1cccc(Cl)c1 | 2.72
Cc1cccc2nc(-c3cccc(-c4cccc(CNCc5ccc(S(C)(=O)=O)cc5)c4)c3)[nH]c12 | 0.32
CCCNCc1ccc(-c2ccc(CN(CCOC)C(=O)c3ccccc3)cc2)nc1 | 0.61
N#Cc1cccc(-c2cccc(C(=O)NC3CCC(CCN4CCc5ccc(C#N)cc5CC4)CC3)c2)c1 (stereo not given) | 8.62
Clc1ccc2c(NCc3ccc4c(c3)OCO4)ccnc2c1 | 8.03
CCCCCCCCc1c(C)nc(C)c(C#N)c1O | 6.51
O=C(Nc1ccc(CN2CCN(S(=O)(=O)c3cccc(Cl)c3)CC2)cc1)c1cccs1 | 2.08
COc1ccc(OCCCCON2C(=N)N=C(N)NC2(C)C)cc1 | 1.29

SMILES | inhibition [%]
Cc1ccc(CCC(C)NCC(O)c2cccc(C(F)(F)F)c2)cc1 (stereo not given) | 0.53
CC(C)(C)c1ccc(N2C(N)=NC(N)=NC2(C)C)cc1Cl | 7.39
CCC(C)NC(=O)CN1CN(c2ccccc2)C2(CCN(C(=O)c3ccc(C(C)(C)C)cc3)CC2)C1=O (stereo not given) | 2.77
c1ccc2sc(Sc3ncnc4sccc34)nc2c1 | -1.08
Cc1cccc2nc(-c3ccc(-c4cccc(CN5CCN(CCN6CCOCC6)CC5)c4)s3)[nH]c12 | -1.04
O=C(Cn1c(CCc2cccc(F)c2F)nc(=O)c2ccccc21)N(CCN1CCCCC1)Cc1ccc(-c2ccc(C(F)(F)F)cc2)cc1 | 4.32
CN(C)Cc1cccc(-c2ccc(Nc3nccc(NCC(O)c4ccccc4)n3)cc2)c1 (stereo not given) | 3.43
O=C(NCC1CCC(C(=O)NCCc2ccc(Cl)c(Cl)c2)CC1)c1ccc(O)c(-c2ccc(Cl)c(Cl)c2)c1 (stereo not given) | 0.8
Cc1ccnc(Nc2nc(-c3ccccn3)cs2)c1 | 22.4
O=C(Nc1ccc(F)cc1F)NC1CCN(c2ccnc3cc(Cl)ccc23)C1 (stereo not given) | 7.63
O=[N+]([O-])c1cc(/C=N/Nc2nc3ccccc3[nH]2)ccc1O | 8.49
N#Cc1ccc(-c2ccc(C(=O)NCCCCN3CCC(c4ccc5c(c4OCc4ccccn4)CCCC5)CC3)cc2)cc1 | 1.73
CCOC(=O)c1cccc(NC(=O)Nc2cc(C)nc3ccccc23)c1 | 6.21
CC=CC(=O)N1CCN(c2nccc(-c3ccc(C(C)(C)C)cc3)n2)CC1 | 9.97
Cc1ccc(NS(=O)(=O)c2ccc(C(C)N3CCC(N4CCCCC4)CC3)cc2)cc1C (stereo not given) | -0.86
c1cc(CNC2CCCC2)cc(-c2ccc(CNc3ccc4ncccc4c3)cc2)c1 | 0.28
N#Cc1ccc(NC(=O)c2ccc(C(=O)NCCCCN3CCC(c4ccc5c(c4OCCOC4CCCCO4)CCCC5)CC3)cc2)cc1 (stereo not given) | 2.54
CNC(=O)Cc1ccc(C(=O)Nc2cccc(-c3ccc(-c4nc5cccc(C)c5[nH]4)s3)c2)cc1 | 2.74
CC(Cc1ccc(OCc2ccccc2)cc1)Nc1nc(O)c2ccccc2n1 (stereo not given) | 1.33
CCCN(CCC)C(=O)c1cc(C(=O)N[C@@H](Cc2ccccc2)[C@H](O)CNC(C)(C)c2cccc(OC)c2)cc(N2CCCCS2(=O)=O)c1 | 1.53
